Assay outcomes deposited in PubChem by several laboratories.
Sampled rows, rich in hits. Any-hit rate of the full collection: about 2.1%.
SMARCA2 act: activators of SMARCA2 function. 370,000 compounds, 1% hits. AID 652017. activation, % at 9.1 µM. MG213 cells, MMTV-luciferase reporter, dexamethasone, overnight; in the data active = activation above about 7.8%;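 also: 0% = vehicle wells and 100% = reference activator wells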
MsrA act: bovine methionine sulfoxide reductase A activation. purified bovine MsrA, absorbance read-out. activation, % at 10.6 µM. 360,000 compounds, 0.3% hits. AID 602163; in the data active = activation above about 7.5%;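 also: 0% = vehicle and 100% = reference activator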
MsrA inh: bovine MsrA inhibition; purified bovine MsrA, absorbance read-out; inhibition, % at 15.5 µM; 360,000 compounds, 0.75% hits; in the data active = inhibition above about 4.5%;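 also: 0% = vehicle wells with enzyme and 100% = reference inhibitor wells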
ABCB6 inh 2: human ABCB6 transporter inhibition; K562-ABCB6 porphyrin accumulation, flow cytometry, 1 h; hits give low values; fluorescence ratio to DMSO, % at 10 µM; 360,000 compounds, 0.19% hits;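 active = fluorescence ratio to DMSO below 75%, the collection mean minus 3 SD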;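 also: signal is porphyrin accumulated inside mitochondria; 100% equals median channel fluorescence of DMSO control wells; lower ratio means ABCB6 inhibition with less porphyrin fluorescence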
Target sequence (Q9NP58 whole entry, looked up): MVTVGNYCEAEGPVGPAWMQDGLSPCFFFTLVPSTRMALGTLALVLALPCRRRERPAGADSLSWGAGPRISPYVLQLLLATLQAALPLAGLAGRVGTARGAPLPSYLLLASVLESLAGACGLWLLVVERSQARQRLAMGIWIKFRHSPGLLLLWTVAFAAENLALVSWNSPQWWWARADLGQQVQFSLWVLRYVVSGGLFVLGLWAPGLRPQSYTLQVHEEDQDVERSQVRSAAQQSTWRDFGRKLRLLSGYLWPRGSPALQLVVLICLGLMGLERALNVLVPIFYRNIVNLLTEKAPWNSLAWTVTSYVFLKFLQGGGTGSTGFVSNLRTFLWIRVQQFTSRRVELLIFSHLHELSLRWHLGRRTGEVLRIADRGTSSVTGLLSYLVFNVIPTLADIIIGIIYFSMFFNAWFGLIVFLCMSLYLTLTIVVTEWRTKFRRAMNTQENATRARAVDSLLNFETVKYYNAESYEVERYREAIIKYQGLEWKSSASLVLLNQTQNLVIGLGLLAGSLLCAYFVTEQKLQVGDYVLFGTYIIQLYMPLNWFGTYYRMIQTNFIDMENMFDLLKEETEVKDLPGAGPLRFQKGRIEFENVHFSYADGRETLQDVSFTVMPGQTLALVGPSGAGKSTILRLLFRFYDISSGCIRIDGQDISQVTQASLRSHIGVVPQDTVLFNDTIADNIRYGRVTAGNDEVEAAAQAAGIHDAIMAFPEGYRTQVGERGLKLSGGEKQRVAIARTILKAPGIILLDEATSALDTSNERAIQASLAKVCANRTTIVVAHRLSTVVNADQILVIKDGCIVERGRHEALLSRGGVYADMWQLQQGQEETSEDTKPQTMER
SMARCA2 act conf: confirmation of SMARCA2 (BRM) function activators; MG213 cells, MMTV-luciferase with dexamethasone, luminescence, overnight; MG213 cells expressing E1A, Rb sequestered; DMSO wells 0%, reference activator 100%; 3,500 compounds, 30% hits; shares compounds with SMARCA2 act; AID 652260; activation, % at 9.1 µM;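 active = activation above its plate's cutoff, the mean activation of tested wells plus 3 SD, cut at about 7.9% in these data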
GAL4-VP16 Luc: activates GAL4-VP16 luciferase, flagging SMARCA2 activator hits | HEK293 GAL4-VP16 pG5luc reporter, luciferase luminescence; scaled: DMSO wells 0%, SAHA wells 100% | activation, % at 9.1 µM | shares compounds with SMARCA2 act | AID 686939 | 3,500 compounds, 41% hits;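 active = activation above the solvent-only control well mean plus 3 SD, averaged across control plates, cut at about 5.2% in these data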
An asterisk follows results filed as active; x = no result shown.

SMILES	SMARCA2 act	MsrA act	MsrA inh	ABCB6 inh 2	SMARCA2 act conf	GAL4-VP16 Luc
O=S1(=O)c2ccc(N3CC[C@H](O)C3)cc2O[C@H]2CCN1C2	-2	x	x	x	x	x
COc1ccc(/C=N/NC(=O)C(=O)N2CCCC2)cc1	0	-2	0	100	x	x
C#CCNC(=O)C[C@H]1C[C@@]2(C(=O)OC)C(=C[C@H](C(C)(C)C)O[C@@H]2C)N(CCCCCCCC)C1=O	-4	x	1	x	x	x
COc1ccccc1C(=O)Nc1ccc2c(c1)nc1n2CCSC1	8.9*	-15	-1	90	15*	5.6*
O=C1OC(/C(=C\Nc2cc(Cl)ccc2O)[N+](=O)[O-])c2ccccc21 (stereo not drawn)	33*	-8	2	98	5	-1
O=C(Nc1ccc(N2CCCCCC2)cc1)c1ccccc1Cl	8.0*	-1	1	95	5	8.0*
COc1cccc(C(=O)O/N=C(\N)CS(=O)(=O)c2ccccc2)c1	12*	-1	1	101	2	2
Cc1ccc(NC(=O)C2CCCN(c3nnc(-n4cccc4)s3)C2)c(C)c1 (stereo not drawn)	-4	x	x	x	x	x
Cc1ccc(-c2cc(C(=O)NN=Cc3c4ccccc4cc4ccccc34)[nH]n2)cc1C	-5	x	x	x	x	x
O=C(c1ccc(F)cc1F)N1CCC(Oc2cccnc2)CC1	2	x	x	x	x	x
Cc1cc(C(=O)Nc2ccccc2)oc1C	9.0*	-1	0	101	4	11*
CCOC(=O)[C@@]12CCCC=C1N(CCc1ccc(Cl)cc1)C(=O)[C@H]2CC(=O)N1CCCCC1	-3	x	x	x	x	x
Cc1cc(C)cc(OC(C)CCN2CCC(C(O)(c3ccccc3)c3ccccc3)CC2)c1 (stereo not drawn)	-4	x	x	x	x	x
Cc1ccccc1NC(=O)c1cccc(C(F)(F)F)c1	8.2*	-3	0	98	5	1
O=C(Nc1ccc(-c2nc3ccccc3[nH]2)cc1)C1CCCN(Cc2ccn[nH]2)C1 (stereo not drawn)	18*	0	1	93	7	5
Nc1ncnc2c1ncn2C1OC(CO)C(O)C1O (stereo not drawn)	8.6*	-4	0	97	5	0
CN1C2CCCC1CC(NC(=O)c1nn(C)c3ccccc13)C2 (stereo not drawn)	-5	x	x	x	x	x
C=CCOc1ccc(/C=N/Nc2ccccn2)cc1OC	9.0*	-9	5	105	9.2*	11*
O=C(Nc1nc2ncccn2c1-c1ccc(F)cc1)C1CC1	8.7*	x	x	x	-2	0
O=C(CNS(=O)(=O)c1ccccc1)OCC(=O)c1ccc(Br)cc1	4	-1	-1	97	x	x
COC(=O)[C@]12C[C@H](CC(=O)N3CCN(C(=O)C4CC4)CC3)C(=O)N(CCc3ccc(OC)c(OC)c3)C1=C[C@H](COCc1ccccc1)O[C@@H]2C	-2	x	x	x	x	x
CC1CCC2(CC1)NC(=O)N(CC(=O)Nc1ccc3c(c1)OCCO3)C2=O (stereo not drawn)	12*	-2	1	96	10*	3
COc1ccc(OCc2cccc(C(=O)NN)c2)cc1	13*	-1	0	98	9.4*	16*
CCc1ccc(OCC(=O)NC(=S)Nc2ccc(F)cc2)c(Br)c1	8.9*	2	0	100	4	3
CCN(CC)CCOc1nc(C)nc2c1oc1ccccc12	8.5*	0	0	85	2	1
SMILES	SMARCA2 act	MsrA act	MsrA inh	ABCB6 inh 2	SMARCA2 act conf	GAL4-VP16 Luc
CCOC(=O)c1sc(-c2ccccc2)cc1N	9.0*	-2	-1	99	6	6.4*
O=S1(=O)c2ccc(N3CCN(Cc4ccccc4F)CC3)cc2Oc2ccccc2CN1Cc1cn(Cc2ccccc2C(F)(F)F)nn1	-1	x	x	x	x	x
Fc1cccc(F)c1-n1c(CN2CCOCC2)csc1=S	8.7*	-8	0	100	-1	-1
C[C@H]1CCCN1c1cccc2c1S(=O)(=O)N(C1CC1)CCCO2	-2	x	x	x	x	x
O=Cc1cnc(N2CCN(Cc3ccccc3)CC2)s1	1	-3	4	102	x	x
COc1ccc(CN2C/C(=C/c3ccc(C)cc3)N3C(=O)C[C@@H](c4ccccc4)N=C23)c(OC)c1	-5	x	x	x	x	x
FC(F)(F)c1ccccc1Cn1ccc2ccc(-c3ccc4ccn(Cc5ccccc5)c4c3)cc21	-2	x	x	x	x	x
